# About 79,000 compounds went through this panel and 15% of them were active in at least one assay; those are over-represented in the sample as a whole. Unmarked numbers belong to inactive results. Activity calls are given as the source filed them. Rule as the data show it: active = growth inhibition above about 70%; inactive = the rest.
# Key:
# [1] = NCI Yeast Anticancer Drug Screen. Data for the rad52 strain (AID 147);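 also: 0% = growth of vehicle-treated control cultures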; details: S. cerevisiae rad52 mutant growth inhibition, active compounds read high
# Outline: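 Yeast strain carrying a DNA damage repair alteration was exposed to test compounds. Growth inhibition was measured relative to vehicle-treated controls.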
# [2] = NCI Yeast Anticancer Drug Screen. Data for the wt1 strain (AID 149);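 also: 0% = growth of vehicle-treated wt1 cultures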; details: S. cerevisiae wt1 strain (SPY 50644) growth inhibition, active compounds read high
# Outline: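 Readout: yeast growth inhibition, normalised to vehicle controls, in the wt1 strain exposed to test compounds.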
# [3] = NCI Yeast Anticancer Drug Screen. Data for the rad50EPP+ strain (AID 151);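 also: 0% = growth of vehicle-treated control cultures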; details: S. cerevisiae rad50 mutant strain, active compounds read high
# Outline: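 Yeast strain carrying rad50 alteration (rad50EPP+) exposed to compounds; growth inhibition measured relative to vehicle-treated controls.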
# [4] = NCI Yeast Anticancer Drug Screen. Data for the mgt1 strain (AID 153); details: S. cerevisiae mgt1 mutant growth inhibition, active compounds read high
# Outline: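 Yeast mgt1 strain (DNA repair/cell-cycle alteration panel) exposed to compounds; growth inhibition measured relative to vehicle-treated controls.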
# [5] = NCI Yeast Anticancer Drug Screen. Data for the rad50 strain (AID 155);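 also: 0% = growth of vehicle-only cultures of the same strain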; details: S. cerevisiae rad50 strain growth inhibition, active compounds read high
# Outline: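 Compounds were tested on a yeast strain with an engineered DNA damage repair alteration; the reported value is growth inhibition normalised to vehicle treatment.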
# [6] = NCI Yeast Anticancer Drug Screen. Data for the mec2-1 strain (AID 157); details: S. cerevisiae mec2-1 strain, active compounds read high
# Outline: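 mec2-1 yeast strain, carrying an alteration in DNA damage repair or cell cycle control, was exposed to compounds; growth inhibition was measured relative to vehicle-treated controls.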
# [7] = NCI Yeast Anticancer Drug Screen. Data for the sgs1 mgt1 strain (AID 161);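 also: 0% = growth of cultures given vehicle only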; details: S. cerevisiae sgs1 mgt1 strain, active compounds read high
# Outline: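 Yeast cells carrying a defined DNA-repair defect were exposed to test compounds. Growth inhibition was measured relative to vehicle-treated controls.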
# [8] = NCI Yeast Anticancer Drug Screen. Data for the CLN2oe strain (AID 163);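 also: 0% = growth of vehicle-only control cultures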; details: S. cerevisiae CLN2oe strain, active compounds read high
# Outline: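 Yeast cells carrying a defined cell-cycle control alteration were exposed to test compounds. Growth inhibition was scored against vehicle-treated control cultures.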
# [9] = NCI Yeast Anticancer Drug Screen. Data for the cln2 rad14 strain (AID 165);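 also: 0% = growth equal to vehicle treated cultures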; details: S. cerevisiae cln2 rad14 strain, active compounds read high
# Outline: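 Yeast carrying cln2 and rad14 alterations (cell cycle control and DNA damage repair) were exposed to compounds. Growth inhibition was measured against vehicle-treated controls.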
# [10] = NCI Yeast Anticancer Drug Screen. Data for the bub3 strain (AID 167); details: S. cerevisiae bub3 mutant strain, active compounds read high
# Outline: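 Growth of a checkpoint-deficient yeast mutant is measured after compound exposure. Values represent inhibition relative to vehicle.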
# [11] = NCI Yeast Anticancer Drug Screen. Data for the wt2 strain (AID 169);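 also: 0% = growth of vehicle-treated yeast cultures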; details: S. cerevisiae wt2 strain growth inhibition, active compounds read high
# Outline: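 Yeast cells were exposed to test compounds, and growth inhibition was measured relative to vehicle-treated controls.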
# [12] = NCI Yeast Anticancer Drug Screen. Data for the mlh1 strain (AID 171);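 also: 0% = growth of vehicle-treated control cultures of the same strain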; details: S. cerevisiae mlh1 strain growth inhibition, active compounds read high
# Outline: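 Yeast carrying a defined genetic alteration in DNA damage repair or cell cycle control were exposed to test compounds. Growth inhibition was measured relative to vehicle-treated controls.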
# [13] = NCI Yeast Anticancer Drug Screen. Data for the sgs1 strain (AID 173);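 also: 0% = growth of vehicle-only control cultures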; details: S. cerevisiae sgs1 mutant, active compounds read high
# Outline: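 Yeast mutant strains carrying defined defects in DNA damage repair or cell cycle control were exposed to test compounds. Growth inhibition was scored against vehicle-treated controls.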
# [14] = NCI Yeast Anticancer Drug Screen. Data for the mlh1 rad18 strain (AID 175); details: S. cerevisiae mlh1 rad18 strain growth inhibition, active compounds read high
# Outline: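 Growth inhibition of the yeast strain was measured after compound exposure and expressed relative to vehicle-treated controls. The strain carries defined defects in DNA damage repair.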
# [15] = NCI Yeast Anticancer Drug Screen. Data for the rad18 strain (AID 177); details: S. cerevisiae rad18 mutant growth inhibition, active compounds read high
# Outline: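 Yeast carrying a defined DNA damage repair alteration were exposed to compounds. Growth inhibition was expressed relative to vehicle-treated controls.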
# [16] = at 5.0 µM (retest, dose inferred, filed as 0.5)
# [17] = at 50.0 µM (retest, dose inferred, filed as 5.0)
structure (smiles),measurement,setting,value
Cc1cccc2c(NCCCN(C)C)c3c([N+](=O)[O-])ccc(C)c3nc12,growth inhibition,[1]; at 1.2 µM,76% (active)
same,growth inhibition,[1]; at 3.7 µM,91% (active)
same,growth inhibition,[1]; at 11.0 µM,94% (active)
same,growth inhibition,[1]; at 33.0 µM,97% (active)
same,growth inhibition,[1]; at 100.0 µM,97% (active)
same,growth inhibition,[2]; at 1.2 µM,5%
same,growth inhibition,[2]; at 3.7 µM,13%
same,growth inhibition,[2]; at 11.0 µM,39%
same,growth inhibition,[2]; at 33.0 µM,95% (active)
same,growth inhibition,[2]; at 100.0 µM,97% (active)
same,growth inhibition,[3]; at 1.2 µM,29%
same,growth inhibition,[3]; at 3.7 µM,55%
same,growth inhibition,[3]; at 11.0 µM,85% (active)
same,growth inhibition,[3]; at 33.0 µM,94% (active)
same,growth inhibition,[3]; at 100.0 µM,95% (active)
same,growth inhibition,[4]; at 1.2 µM,8%
same,growth inhibition,[4]; at 3.7 µM,20%
same,growth inhibition,[4]; at 11.0 µM,69%
same,growth inhibition,[4]; at 33.0 µM,98% (active)
same,growth inhibition,[4]; at 100.0 µM,98% (active)
same,growth inhibition,[5]; at 1.2 µM,54%
same,growth inhibition,[5]; at 3.7 µM,79% (active)
same,growth inhibition,[5]; [16],1%
same,growth inhibition,[5]; at 11.0 µM,92% (active)
same,growth inhibition,[5]; at 33.0 µM,94% (active)
same,growth inhibition,[5]; [17],78% (active)
same,growth inhibition,[5]; at 50.0 µM,97.8% (active)
same,growth inhibition,[5]; at 100.0 µM,96% (active)
same,growth inhibition,[6]; at 1.2 µM,22%
same,growth inhibition,[6]; at 3.7 µM,61%
same,growth inhibition,[6]; [16],-2%
same,growth inhibition,[6]; at 11.0 µM,96% (active)
same,growth inhibition,[6]; at 33.0 µM,98% (active)
same,growth inhibition,[6]; [17],11%
same,growth inhibition,[6]; at 50.0 µM,96.9% (active)
same,growth inhibition,[6]; at 100.0 µM,98% (active)
same,growth inhibition,[7]; [16],12%
same,growth inhibition,[7]; [17],46%
same,growth inhibition,[7]; at 50.0 µM,96.8% (active)
same,growth inhibition,[8]; at 1.2 µM,-2%
same,growth inhibition,[8]; at 3.7 µM,9%
same,growth inhibition,[8]; at 11.0 µM,41%
same,growth inhibition,[8]; at 33.0 µM,88% (active)
same,growth inhibition,[8]; at 100.0 µM,96% (active)
same,growth inhibition,[9]; [16],49%
same,growth inhibition,[9]; [17],95% (active)
same,growth inhibition,[9]; at 50.0 µM,91% (active)
same,growth inhibition,[10]; at 1.2 µM,-8%
same,growth inhibition,[10]; at 3.7 µM,-6%
same,growth inhibition,[10]; [16],-24%
same,growth inhibition,[10]; at 11.0 µM,16%
same,growth inhibition,[10]; at 33.0 µM,90% (active)
same,growth inhibition,[10]; [17],97% (active)
same,growth inhibition,[10]; at 50.0 µM,72.2% (active)
same,growth inhibition,[10]; at 100.0 µM,96% (active)
same,growth inhibition,[11]; at 1.2 µM,4%
same,growth inhibition,[11]; at 3.7 µM,15%
same,growth inhibition,[11]; at 11.0 µM,49%
same,growth inhibition,[11]; at 33.0 µM,95% (active)
same,growth inhibition,[11]; at 100.0 µM,97% (active)
same,growth inhibition,[12]; at 1.2 µM,8%
same,growth inhibition,[12]; at 3.7 µM,18%
same,growth inhibition,[12]; at 11.0 µM,63%
same,growth inhibition,[12]; at 33.0 µM,97% (active)
same,growth inhibition,[12]; at 100.0 µM,98% (active)
same,growth inhibition,[13]; at 1.2 µM,85% (active)
same,growth inhibition,[13]; at 3.7 µM,92% (active)
same,growth inhibition,[13]; at 11.0 µM,95% (active)
same,growth inhibition,[13]; at 33.0 µM,98% (active)
same,growth inhibition,[13]; at 100.0 µM,98% (active)
same,growth inhibition,[14]; [16],12%
same,growth inhibition,[14]; [17],61%
same,growth inhibition,[14]; at 50.0 µM,97.1% (active)
same,growth inhibition,[15]; at 1.2 µM,96% (active)
same,growth inhibition,[15]; at 3.7 µM,96% (active)
same,growth inhibition,[15]; at 11.0 µM,96% (active)
same,growth inhibition,[15]; at 33.0 µM,96% (active)
same,growth inhibition,[15]; at 100.0 µM,96% (active)
